# Data taken from ChEMBL document CHEMBL1201862, “PubChem BioAssay data set” (2004).
# About 1,200 (0.92%) of roughly 130,000 compounds were called active. About 3% were inconclusive and are not listed. The calls are words filed in the database; no cut-off is given here. The full list was thinned out, with actives kept by preference.
# Target: Cellular tumor antigen p53 (Homo sapiens) (UniProt P04637)
# Assay: qHTS Screen for Compounds that Selectively Target Cancer Cells with p53 Mutations: Cytotoxicity of p53ts Cells at the Permissive Temperature. [Related pubchem assays: 902 ]
# Type: functional
# Cellular tumor antigen p53 (Homo sapiens), sequence (P04637 whole entry, looked up): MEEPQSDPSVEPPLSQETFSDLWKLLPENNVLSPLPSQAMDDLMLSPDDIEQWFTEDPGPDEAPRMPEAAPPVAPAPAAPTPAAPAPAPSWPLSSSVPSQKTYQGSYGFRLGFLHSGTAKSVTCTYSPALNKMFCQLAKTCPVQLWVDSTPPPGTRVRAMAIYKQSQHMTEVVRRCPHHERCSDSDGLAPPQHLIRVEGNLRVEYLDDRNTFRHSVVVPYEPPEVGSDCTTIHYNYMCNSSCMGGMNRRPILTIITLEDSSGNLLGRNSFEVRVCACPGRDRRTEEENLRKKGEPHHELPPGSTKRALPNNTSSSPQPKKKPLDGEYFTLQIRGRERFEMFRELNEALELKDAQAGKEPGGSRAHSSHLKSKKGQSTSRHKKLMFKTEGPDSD
row,Compound,Potency
1,O=C(/C=C/c1ccc(Cl)cc1)c1cccs1,15.8 µM (active)
2,COc1ccccc1/C=C/C(=O)c1cccs1,10 µM (active)
